USP28 inh: inhibitors of human USP28 deubiquitinase | purified USP28, Ub-rhodamine cleavage fluorescence, 30 min | AID 1645857, 2021 | actives 3% (n = 47,000) | inhibition, % at 25 µM
USP30 inh: inhibitors of human USP30 deubiquitinase. purified USP30, Ub-rhodamine cleavage fluorescence. inhibition, % at 25 µM. actives 5.3% (n = 47,000)
Target sequence (Q70CQ3 whole entry, looked up): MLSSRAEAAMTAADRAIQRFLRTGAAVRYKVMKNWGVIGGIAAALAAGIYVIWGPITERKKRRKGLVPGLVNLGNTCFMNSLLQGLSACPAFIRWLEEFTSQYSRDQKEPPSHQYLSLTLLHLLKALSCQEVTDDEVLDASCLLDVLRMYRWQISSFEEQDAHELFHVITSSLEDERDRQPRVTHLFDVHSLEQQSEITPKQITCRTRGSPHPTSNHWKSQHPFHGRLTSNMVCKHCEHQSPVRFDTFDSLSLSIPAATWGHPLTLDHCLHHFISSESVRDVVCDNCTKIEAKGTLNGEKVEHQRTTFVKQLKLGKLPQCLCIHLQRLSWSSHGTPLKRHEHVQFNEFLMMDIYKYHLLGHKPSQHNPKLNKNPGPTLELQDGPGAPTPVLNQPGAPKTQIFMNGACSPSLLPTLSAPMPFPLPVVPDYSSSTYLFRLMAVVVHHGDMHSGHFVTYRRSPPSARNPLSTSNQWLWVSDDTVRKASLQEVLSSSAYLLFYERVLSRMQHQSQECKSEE
USP8 block: inhibitors of human USP8 deubiquitinase; actives 4.2% (n = 47,000); Ubiquitin carboxyl-terminal hydrolase 8 (Homo sapiens), P40818; inhibition, % at 20 µM; purified USP8, Ub-rhodamine cleavage fluorescence, 30 min
USP17 inh: inhibitors of human USP17 deubiquitinase; inhibition, % at 50 µM; AID 1645855, 2021; actives 6.5% (n = 47,000); purified USP17, Ub-rhodamine cleavage fluorescence, 3 h; Ubiquitin carboxyl-terminal hydrolase 17-like protein 5 (Homo sapiens), A8MUK1
* hit, by the source's call; i = inactive; / = no result shown. Most compounds without a hit are left out; they make up all but 13% or so of the library. No stated cut-off is given here; in the data, active means inhibition above about 30%; inactive means the rest.

SMILES | USP28 inh | USP30 inh | USP8 block | USP17 inh
O=C(Nc1cccc(Br)c1)c1cc(-c2cccnc2)n[nH]1 | 43* | 71* | 98* | 8
COc1cc(/C=C/C(=O)OCC(=O)Nc2ccc([N+](=O)[O-])cc2OC)ccc1O | 84* | 66* | 55* | /
Cc1[nH]nc(-n2cnnc2)c1NS(=O)(=O)c1ccc(C(C)C)cc1 | 13 | 22 | 4 | 13
Cc1ccc(-n2nnc(C(=O)NCC3CCCO3)c2N)cc1 (stereo unspecified) | -4 | -10 | 3 | /
COc1ccccc1Cc1nc(-c2cn(-c3cccc(F)c3)nn2)no1 | 20 | 34* | 20 | 13
O=C(/C=C/c1ccc2c(c1)OCO2)NCc1ccc2c(c1)OCO2 | 21 | 32* | -2 | 25
Cn1c2ccc(F)cc2c2ncn(CCN3CCOCC3)c(=O)c21 | 4 | 14 | 25 | 10
CC1=C(c2ccc(C)cc2)S(=O)(=O)N=C1N1CCCN(C(=O)c2cccc(C#N)c2)CC1 | -9 | -15 | -3 | -5
CCCCCCCCCCCC(O)CC(=O)N[C@@H](CC(C)C)C(=O)N[C@H](CCC(=O)O)C(=O)N[C@H]1C(=O)N[C@H]([C@@H](C)CC)C(=O)NC(CC(C)C)C(=O)N[C@H](CO)C(=O)N[C@@H](CC(C)C)C(=O)N[C@@H](CC(C)C)C(=O)N[C@H](CO)C(=O)N[C@@H](C(C)C)C(=O)O[C@@H]1C (stereo partly specified) | 43* | -15 | 35* | 51*
COc1ccccc1N1CCN(C(=O)CN2CCOC3(CC=CCN(C)C3=O)C2)CC1 (stereo unspecified) | -16 | -44 | 0 | -9
COc1ccccc1NC(=O)c1ccc(S(=O)(=O)N(C)Cc2ccccc2)cc1 | 24 | 34* | 17 | 18
O=C(Nc1nc2c(s1)CCC2C(=O)NCc1ccncc1)c1ccccc1 (stereo unspecified) | -16 | -39 | -25 | -14
CCc1nnsc1C(=O)N1CCC(c2cc(=O)[nH]c(N(C)C)n2)C1 (stereo unspecified) | 6 | 22 | 16 | 14
Fc1ccc(OCc2nc(-c3cccc(-c4ccn[nH]4)c3)no2)cc1 | 52* | 39* | 33* | 80*
Cc1ccc(CNc2cc(-n3ccnc3)ncn2)cc1C | 5 | 12 | 4 | /
Cc1ncsc1C(=O)NCc1ccnc(N2CCOCC2)c1 | 7 | 16 | 11 | 4
O=C(CCC1=NS(=O)(=O)c2ccc(C(F)(F)F)cc2N1)NCc1ccccc1 | 1 | -13 | 24 | 12
COc1ccc(Nc2nc(Nc3cccc(F)c3)nc3nccnc23)cc1 | -23 | -64 | -28 | 2
CCNC(=O)c1cccnc1OC1CCN(C(=O)c2ccc(C)cc2)C1 (stereo unspecified) | 0 | -5 | 0 | -1
CC(=O)N1CCc2cc(Br)cc(S(=O)(=O)NCc3ccc(F)cc3)c21 | -4 | -8 | 0 | -23
O=C(N[C@@H]1CC[C@@H]2C[C@@H]1[C@@H](O)CO2)c1cccc2c1OC(F)(F)O2 | -3 | 0 | -2 | -1
O=C(NCc1ccc2c(c1)OCO2)c1[nH]nc2c1COc1ccccc1-2 | 31* | 39* | 54* | 60*
O=C(NCc1ccc(F)cc1)c1cc(-n2cnnn2)ccc1Cl | 30* | 30* | 24 | 67*
CC1=C(C(=O)NCc2ccccc2)C(c2ccc(F)cc2)n2ncnc2N1 (stereo unspecified) | 2 | 22 | 15 | 17
Cc1n[nH]c(C)c1CC(=O)N1[C@@H](CN)C[C@@]2(C)[C@H](O)CCCC[C@@H]12 | -8 | -25 | -65 | -12
SMILES | USP28 inh | USP30 inh | USP8 block | USP17 inh
Cc1sc(NC(=O)C2CCCCC2)nc1-c1ccccc1 | 15 | 8 | -15 | 0
Cc1nc2nc[nH]n2c(=O)c1CCC(=O)Nc1ccc(F)c(Cl)c1 | 7 | 14 | 15 | 11
COc1ccc(C(=O)Nc2ccc(-c3nc4ncccc4o3)cc2)cc1Br | 21 | 26 | 9 | 32*
Cc1cc(C)cc(NC(=O)N2CCC(c3nnc(-c4ccccc4)o3)CC2)c1 | 14 | 35* | 13 | 14
Cc1ccc(C(=O)Nc2nccnc2C(=O)NCc2ccccc2C)cc1 | -7 | -4 | -8 | -3
Cc1cc(=O)oc2cc(OCC(=O)Nc3cc(Cl)ccc3N3CCOCC3)ccc12 | 15 | 50* | 22 | 42*
CN(C)CCCC(=O)N1CCC2(CC1)C(=O)NCN2C(=O)Cc1ccccc1 | 2 | -7 | -9 | 7
O=C1[C@@H]2Cc3c([nH]c4ccccc34)C(c3cccc(Cl)c3)N2C(=O)N1c1ccc2c(c1)OCCO2 (stereo partly specified) | -8 | -79 | 0 | -6
COc1ccc(-c2cc(-c3nnc4n3CCCCC4)n(-c3ccccc3)n2)cc1 | 60* | 28 | 16 | 15
CSc1ccc(CNCc2c(C(=O)O)n(Cc3ccccc3)c3cc(C)ccc23)cc1 | 44* | 58* | 24 | 24
O=S(=O)(c1ccccc1Cl)N1CCC(CN2CCCCC2)CC1 | -3 | -9 | 8 | 2
Cc1ccc2c(=O)c3c([nH]c2c1C)CCN(CC(=O)NCc1ccc2c(c1)OCO2)C3 | -4 | -11 | 19 | 52*
COc1ccc(C2CC(=O)N(Cc3ccccc3F)c3ccccc3S2(=O)=O)cc1OC (stereo unspecified) | 0 | -59 | 33* | 36*
O=C(Nc1cccc(-c2ccc(N3CCCC3)nn2)c1)c1c(F)cccc1F | 22 | 2 | 10 | 31*
Cc1ccnc(NS(=O)(=O)c2ccc(NC(=O)c3ccc(S(=O)(=O)N(C)Cc4ccccc4)cc3)cc2)n1 | -30 | -57 | 40* | /
O=c1oc2ccccc2c2nn(-c3ccccn3)cc12 | 0 | 27 | 8 | 51*
O=C(Cn1c(=O)[nH]c2ccccc2c1=O)N[C@@H](C(=O)O)c1ccccc1 | -8 | 6 | -25 | -1
Cc1cc(=O)oc2c(C)c(OCC(=O)NCc3ccccn3)ccc12 | -7 | 3 | -13 | -3
COc1ccc(S(=O)(=O)N2CCCCCC2)cc1C(=O)Nc1ccc2[nH]c(=O)[nH]c2c1 | 47* | 50* | 11 | 30*
CCOC(=O)C1CCN(Cc2nc3ccc([N+](=O)[O-])cc3c(=O)n2-c2cc(OC)cc(OC)c2)CC1 | 0 | -10 | -135 | 18
CC(=O)N1CCCC(c2nc(C)cc(Nc3ccccn3)n2)C1 (stereo unspecified) | -7 | -10 | 10 | 2
O=C(CCCC(=O)c1ccccc1)Nc1ccc(O)cc1 | 13 | -9 | 35* | 12
Cc1nn(-c2ccc(F)cc2)c(C)c1C(=O)NC1CCCCC1 | 13 | 18 | -2 | 8
Cc1cccc(C(=O)Nc2c(C(=O)NCc3ccccn3)[nH]c3ccccc23)c1 | -17 | -26 | -18 | -19
Nc1c(-c2ccccn2)nsc1C(=O)N1CCN(c2ccc(F)cc2)CC1 | 6 | 36* | 14 | 24
CCn1ccc2c(cc(C(=O)Nc3ccccc3F)n2C)c1=O | 74* | -6 | -43 | 0
O=C(CN1C(=O)C(c2ccccc2)Oc2cccnc21)NCCCN1CCCCCC1 (stereo unspecified) | -15 | -61 | -16 | 41*
Cc1ccc(S(=O)(=O)N2CCC3(C2)C(=O)N(C)c2ccccc23)cc1 (stereo unspecified) | 7 | 7 | -156 | -27
O=C(Nc1cccc(Oc2ccccc2)c1)c1ccc2nc[nH]c2c1 | 34* | -9 | 1 | -1
O=C(Cn1c(=O)c2sccc2n(CC(=O)OCc2ccccc2)c1=O)NCc1ccccc1Cl | 7 | 12 | 21 | 16

High-throughput results (PubChem BioAssay)
